Drawing on PubChem BioAssay (NCI), this text covers growth for 6 compounds.

The panel holds about 83,000 compounds, 20% with a hit somewhere; the sample as a whole holds those more often.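 How to read the values: 0–100, growth inhibition (40 = 60% inhibited); 0, no net growth; -100 to 0, cell death (-40 = 40% of starting cells died; -100 = all dead).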 Values without a mark were called inactive. Active and inactive are the calls of the source. The calls were made as follows: active = growth percent below 10; inactive = the rest.

Among the test systems are RPMI-8226 leukemia; OVCAR-5 ovarian; OVCAR-4 ovarian; SK-OV-3 ovarian; IGROV1 ovarian; OVCAR-3 ovarian; HS 578T breast; NCI/ADR-RES ovarian; BT-549 breast; MDA-MB-435 melanoma; SW-620 colon; MCF7 breast; HCT-116 colon; HCC-2998 colon; KM12 colon; OVCAR-8 ovarian; T-47D breast.
Common to all, as to assay: NCI-60 one-dose screen, 48 h (100 = growth as untreated, 0 = no growth, -100 = all killed)
What all share (conditions): 10 µM unless noted

Take `COc1cc2c(cc1OCCCCCn1c(-c3ccc(OCc4ccccc4)cc3)nc3cc(N4CCOCC4)ccc31)N=C[C@@H]1CCCN1C2=O`: the growth in the test with RPMI-8226 leukemia is 19.4%; in the test on OVCAR-5 ovarian it was 9.51% (active); in the test on OVCAR-4 ovarian, 21.4%; in the test on SK-OV-3 ovarian it was 35.3%; in the test on IGROV1 ovarian it was -58.7% (active); with OVCAR-3 ovarian it was 4.07% (active). Further, the growth in the test on HS 578T breast is 12.4%; in the test on NCI/ADR-RES ovarian it was 23.8%; in the test on BT-549 breast, 1.75% (active); with MDA-MB-435 melanoma, -9.74% (active); in the test on SW-620 colon, 0% (active); with MCF7 breast, -3.99% (active). Further, the growth is 2.97% (active) with HCT-116 colon, 4.97% (active) with HCC-2998 colon and -26.7% (active) in the test with KM12 colon.

As for `Nc1ccc(S(=O)(=O)Nc2ncccn2)cc1`, the growth is 112% in the test on RPMI-8226 leukemia; 102% in the test on OVCAR-8 ovarian; 112% with OVCAR-4 ovarian; 116% with SK-OV-3 ovarian; 116% in the test with IGROV1 ovarian; 115% with OVCAR-3 ovarian. Besides, the growth was 133% with HS 578T breast; 105% in the test on NCI/ADR-RES ovarian; 119% in the test on BT-549 breast; 108% with MDA-MB-435 melanoma; 105% in the test with SW-620 colon; 101% with MCF7 breast. The growth in the test on HCC-2998 colon was 104%; in the test with KM12 colon, 108%.

As to `NC(N)=N/N=C(/c1ccccc1)c1ccc(Cl)cc1`, the growth was 172% with RPMI-8226 leukemia; 96% in the test with OVCAR-5 ovarian; 95.2% in the test with OVCAR-4 ovarian; 81.2% in the test on SK-OV-3 ovarian; 18.7% with IGROV1 ovarian; 5.42% (active) in the test with OVCAR-3 ovarian. For the same compound, the growth was -22.5% (active) with HS 578T breast; 82.6% with NCI/ADR-RES ovarian; 64.5% in the test with T-47D breast; 70.2% in the test on BT-549 breast; -54.4% (active) in the test with MDA-MB-435 melanoma; 47.6% in the test with SW-620 colon. Besides, the values for the growth in the test on MCF7 breast, with HCT-116 colon and in the test with KM12 colon were 11.3%, 24.9% and 28.3%, respectively.

Consider `COc1cccc(C2C(C#N)=C(N)Oc3cc(OC)ccc32)c1` (stereo not given), for which the growth was 9.12% (active) with RPMI-8226 leukemia; 34.4% in the test on OVCAR-5 ovarian; 59.3% in the test on OVCAR-4 ovarian; 3.13% (active) with SK-OV-3 ovarian; 10.9% with IGROV1 ovarian; -28.9% (active) with OVCAR-3 ovarian. Also, the growth was 11.3% in the test on HS 578T breast; 3.99% (active) in the test with NCI/ADR-RES ovarian; 55.8% with T-47D breast; 15.8% in the test on BT-549 breast; -47.7% (active) in the test with MDA-MB-435 melanoma; 26% in the test with SW-620 colon. For the same compound, the growth is 17.1% in the test with MCF7 breast, 7.04% (active) in the test with HCT-116 colon, 0.0782% (active) in the test on HCC-2998 colon and 4.36% (active) with KM12 colon.

For the compound `CC[C@]1(O)CC2CN(CCc3c([nH]c4ccccc34)[C@@](C(=O)OC)(c3cc4c(cc3OC)N(C)[C@H]3[C@@](O)(C(=O)OC)[C@H](OC(C)=O)[C@]5(CC)C=CCN6CC[C@]43[C@@H]65)C2)C1` (stereo not given in full), the growth in the test with RPMI-8226 leukemia was 2.81% (active); in the test on OVCAR-8 ovarian it was 12.6%; with OVCAR-4 ovarian, 33.2%; in the test on SK-OV-3 ovarian it was 6.74% (active); in the test with IGROV1 ovarian, 15.9%; in the test with OVCAR-3 ovarian, -56% (active). For the same compound, the growth in the test with HS 578T breast is 29.7%; in the test on NCI/ADR-RES ovarian, -17.4% (active); in the test with BT-549 breast, 34.2%; in the test with MDA-MB-435 melanoma, -17.8% (active); in the test with SW-620 colon it was 21.6%; in the test on MCF7 breast it was 8.22% (active). Further, the growth in the test on HCT-116 colon is 1.69% (active); in the test with KM12 colon, -7.67% (active).

Take `Cc1nc2c(O)cccc2cc1CO`: the growth was 113% in the test on RPMI-8226 leukemia; 92.7% with OVCAR-5 ovarian; 100% in the test on OVCAR-4 ovarian; 110% in the test with SK-OV-3 ovarian; 120% with IGROV1 ovarian; 112% in the test on OVCAR-3 ovarian. Also, the growth in the test with HS 578T breast was 130%; with NCI/ADR-RES ovarian, 96.1%; in the test on T-47D breast, 99.4%; with BT-549 breast, 149%; in the test with MDA-MB-435 melanoma, 109%; in the test with SW-620 colon, 108%. The growth in the test on MCF7 breast was 96.8%; in the test on HCT-116 colon, 107%; with HCC-2998 colon it was 103%; in the test on KM12 colon, 113%.
